# In all, about 68,000 compounds went through this assay and about 2,700 (4%) showed an effect of 50% or more. The sample holds strong results, similar compounds and a random draw of the others, so the mix is not that of the screen.
# System: Plasmodium berghei
# Experiment: Screen against P. berghei liver stage (PbLuc), transformed with Luciferase, at 2uM
# Format: functional, HepG2
# Conditions: tested at 2 uM
row,SMILES,INHIBITION [%]
1,CC(C)NC(=O)[C@H]1C[C@@H]2[C@@H](C1)OCCN2Cc1cccs1,29.43
2,CC(=O)c1c(C)nn(S(=O)(=O)c2ccc(F)cc2)c1C,16.13
3,Cc1cccc(C(=O)Nc2ccc(OC3CCN(C)CC3)cc2)c1,11.63
4,O=C(c1ccoc1)N1CC[C@H]2C[C@@H](c3ccncn3)O[C@@H]2C1,43.71
5,O=C(Cn1cc(C(=O)O)ccc1=O)Nc1ccc(Cl)cc1F,33.23
6,O=S(=O)(Cc1ccccc1Cl)NCCCN1CCCC1,49.88
7,O=C(CCC1CCN(C2CSCCSC2)CC1)NCC1CCCO1 (centres undefined),-15.37
8,Cc1ncnc2c1CCN(Cc1cccs1)CC2,-8.24
9,CN(C)c1nccc(C2CN(S(C)(=O)=O)C2)n1,40.78
10,CCN(C)C1CCCc2nc(C)sc21 (centres undefined),9.52
11,Cc1noc(C)c1-c1cnc(CC2CCN(C(=O)c3cc[nH]n3)C2)cn1 (centres undefined),-26.24
12,COCCc1noc(CN2C(=O)OC[C@@H]2C(C)C)n1,-7.66
13,Cc1nn(C)c(Cl)c1C1CCCN1C(=O)c1cnccn1 (centres undefined),3.86
14,CCC(CC)(CCO)CNC(=O)c1ccon1,34.69
15,CN(CCn1cccn1)S(=O)(=O)c1cccc(Cl)c1C#N,-26.2
16,O=C1NCCCC[C@@H]1Nc1ccc(-c2nc(C3CC3)no2)cn1,8.75
17,CCN(Cc1cccc(-c2ccncc2)c1)S(N)(=O)=O,20.14
18,OCC1CCC2(CC1)CN(Cc1ccccc1F)Cc1ccccc1O2 (centres undefined),2.71
19,Cn1c(-c2ccccc2Cl)nc2cc(C(=O)NCC3(CO)CC3)cnc21,58.53
20,O=C(Nc1ccccc1)N1CC(C(=O)N2CCCC2)C2(CCOCC2)C1 (centres undefined),51.72
21,COCc1nc2nc(O)c3c(n2n1)NC(=O)CC3c1ccc(SC)cc1 (centres undefined),-19.97
22,CC(C)CC(NC(=O)CSc1ccc(F)c(Cl)c1)C(=O)O (centres undefined),14.54
23,CC[C@@H]1N(Cc2nccs2)CCC[C@]12CCC(=O)N2C,45.22
24,COc1nc2c(cc1C(=O)N1CCCOC(CN3CCCC3)C1)CCC2 (centres undefined),-8.45
25,CNc1cncc(C2CCN(C(=O)c3cnco3)CC2)n1,56.93
26,CN(Cc1ccco1)[C@@H]1CN(Cc2ccncc2)C[C@@H]2CCCO[C@@H]21,60.93

row,SMILES,INHIBITION [%]
1,CS(=O)(=O)c1nccn1Cc1ccncc1,-52.32
2,CC(C)NS(=O)(=O)c1cc(C(=O)O)cc(-c2ccccc2CN(C)C)c1,58.24
3,Cc1cc(C)cc(CN2CCC3(CC2)CC(Nc2ncccn2)CO3)c1 (centres undefined),24.43
4,NC(=O)N1CC[C@@H]2O[C@@H](COCC(=O)N3CCCC3)CC[C@@H]21,35.98
5,FC(F)(F)c1[nH]nc2c1CN(Cc1ccccc1)CC2,57.77
6,Cc1cc(=O)n2ncnc2n1CC(O)c1cc(F)ccc1F (centres undefined),6.97
7,NC1CCN(C2CCN(c3ccc(-c4ccco4)cc3)CC2)CC1,55.36
8,O=C(NCCCN1CCOCC1)c1ccc(-n2ccc3ccccc32)s1,28.31
9,CN(C)c1ncccc1C(=O)N1CCCC1Cn1cccn1 (centres undefined),7.13
10,CS(=O)(=O)CCC(=O)Nc1cc(F)ccc1OCC1CCCO1 (centres undefined),6.31
11,CC(C)(C)c1nc(CN2CCCC2c2nnc3ccccn23)no1 (centres undefined),-12.01
12,CCc1cnc(CN(C)C2CCN(CCc3ccccn3)C2)o1 (centres undefined),-3.88
13,O=C(c1c(F)cc(Br)cc1F)N1CCc2cnccc21,-62.99
14,CCN1CCC(CNCc2c[nH]nc2C(C)(C)C)C1 (centres undefined),37.68
15,Cc1nnc(N2CC[C@@H](OCC3CC3)[C@@H](Cc3ccccc3)C2)s1,1.74
16,CSCC[C@H](N)C(=O)NCc1cc2n(n1)CCCN(C1CCCCC1)C2,-46.68
17,Cn1cc(CN2C[C@@H]3COC[C@]3(CNC(=O)c3ccsc3)C2)cn1,9.79
18,CCN(CCOC)C(=O)c1cc(COc2ccc3c(c2)CCCC3)on1,29.89
19,O=C([C@@H]1CCO[C@@H]2CCN(CC3CC3)C[C@H]21)N1CCCCO1,57.07
20,CCc1nnc(CN2CCOC(Cn3cc(C)cn3)C2)o1 (centres undefined),-50.23
21,Cc1ccc(C(=O)N(Cc2ccccc2F)C2CC2)c(=O)[nH]1,-2.23
22,O=C(CC1CCCCC1)N1C[C@@H]2CC[C@H]1CN(Cc1cccnc1)C2,9.56
23,O=C([C@@H]1CCO[C@@H]2CCN(CC3CCOCC3)C[C@H]21)N1CCCO1,-3.19
24,FC(F)C(F)(F)COCc1ncnn1-c1ccc2c(c1)OCO2,57.34
25,CCCC1COCCN1Cc1ccc(NC(C)=O)cc1 (centres undefined),48.17
26,c1cnn([C@@H]2CN(Cc3nccs3)[C@@H]3CCCO[C@@H]32)c1,13.61

row,SMILES,INHIBITION [%]
1,CN(C)S(=O)(=O)N1CCC(Oc2cccnn2)CC1,20.38
2,COc1ccc(C(C)CCNC2CCN(c3ccccn3)CC2)cc1 (centres undefined),3.2
3,O=C1NCCCCC1NC(=O)C1(c2ccccc2)CCOCC1 (centres undefined),-20.35
4,Cc1ccc(NC(=O)N(C)C)c(C(=O)OCC(=O)NC(C)C(C)C)c1 (centres undefined),20.34
5,CCN(Cc1ncc(C(C)(C)C)o1)Cc1ccccc1C,-47.18
6,O=S(=O)(N1CCCCC1)N1CCC(Oc2cnccn2)CC1,41.98
7,Cc1cc(OCC(=O)N2CCCC(c3noc(C)n3)C2)no1 (centres undefined),6.3
8,Cc1cc(C(F)(F)F)cc(N2C[C@@H](CN(C)CCO)[C@@H](CO)C2)n1,50.97
9,CCC(=O)N1C[C@@H]2CCN(c3cnccn3)C[C@@H]2C1,40.28
10,Cc1noc(C)c1S(=O)(=O)NC(=O)COc1cccc(C(C)C)c1,42.99
11,CCOCCN1CCN(Cc2nnc(C3CC3)o2)CC1C (centres undefined),-19.75
12,Cc1cnn(CC2CCCN2C(=O)c2cccc(CC#N)c2)c1 (centres undefined),-17.11
13,CCCc1nnc(C(=O)N(C)Cc2cnc3ccccn23)o1,-2.89
14,Clc1cnccc1N1CCC(OC2CCOCC2)CC1,-76.37
15,CCn1c(CC2CCN(S(=O)(=O)c3cccc(C)c3)CC2)nn(C)c1=O,38.96
16,CCc1nnc(CN(CC)C(=O)C2CC(=O)N(C(C)(C)C)C2)o1 (centres undefined),50.86
17,CN1CCN(S(=O)(=O)c2cncc(F)c2)c2ccccc2C1,52.73
18,Cc1cnccc1N1CCCN(C(=O)CCCc2cn[nH]c2)CC1,9.17
19,Cc1ccc(S(=O)(=O)NCc2cccc(C(=O)N3CCCC3)c2)cc1F,47.84
20,O=C(CCn1cccn1)N1C[C@H]2CC[C@@H](C1)N(Cc1ccccn1)C2=O,-19.54
21,Fc1ccc(CN2CCCC3(COCCN(Cc4c[nH]nn4)C3)C2)cc1 (centres undefined),23.81
22,O=C(CCn1cncn1)Nc1ccc(F)cc1OCC1CC1,14.47
23,O=C(Nc1ccccc1)N1C2CCC(O)(CC2)C1CN1CCOCC1 (centres undefined),11.94
24,CC(C)C(=O)N1CCC(CNc2nc(C(C)C)nc3c2cnn3C)CC1,19.12
25,COc1ccccc1S(=O)(=O)N1CCC(Oc2cccnn2)CC1,33.61
26,CC(NCc1cccc(COC2CCCC2)c1)c1cnn(C)c1 (centres undefined),12.83

row,SMILES,INHIBITION [%]
1,COCCOc1cccc(C(=O)N2CCCC(n3ccnc3C)C2)c1 (centres undefined),27.55
2,CCn1ccnc1CN1CCN(CC(=O)NC(C2CC2)C2CC2)CC1,29.19
3,CCCc1cc(CNC2CCN(c3cc(C(C)C)nc(C)n3)CC2)on1,-8.34
4,COc1ccc(C2SCC(=O)Nc3ccsc32)cc1OC (centres undefined),7.62
5,Cn1nccc1CCC(=O)N1CCC(c2cnccn2)CC1,-14.13
6,Cc1nc2c(C)cccc2cc1C(=O)N1CCC2(CC1)NCCNC2=O,71.07
7,Cc1nc(C)c(CC(=O)N2C[C@@H](C(=O)O)[C@H](c3ccccc3C)C2)s1,-57.67
8,Cc1nccn1CC1CCCN1S(=O)(=O)Cc1ccc(F)cc1 (centres undefined),-88.61
9,CNc1cc(C2CCCN2C(=O)c2ccc(=O)[nH]n2)ccn1 (centres undefined),51.88
10,Cc1cnn(CC2CN(Cc3nc(C)no3)CCO2)c1 (centres undefined),-35.62
11,COCC1Cn2nnc(-c3cnn(C)c3)c2CN1Cc1ccc(C)s1 (centres undefined),52.77
12,CC(C)(C)NC(=O)c1ccn(COc2c(Cl)cccc2Cl)n1,31.42
13,Cn1ccnc1CN1CCN(CC(=O)NCC(F)(F)F)CC1,62.13
14,CC(C)(C)S(=O)(=O)CCNC(=O)NCCCc1cccc(F)c1,26.02
15,COCCN1CC2(CCOCC2)c2cc(NC(=O)C3CC=CC3)ccc21,26.31
16,O=c1c2sccc2nc2n1CCN(Cc1cccs1)CC2,15.58
17,O=C(C1CCC1)N1CCC2(CCCN2CC2CC2)CC1,55.66
18,CCn1cc(NC(=O)C2CCN(Cc3nc(C)c(C)s3)CC2)cn1,-3.36
19,C[C@@H]1CN(Cc2nc(C(N)=O)no2)CC[C@@]1(O)C1CC1,59.1
20,COCCC1(C(=O)O)CCCN(C(=O)c2cc(C)oc2C)C1 (centres undefined),-11.55
21,NC(=O)C1CCN(C(=O)NCc2ccc3c(c2)OCCO3)CC1,42.17
22,CC(C)S(=O)(=O)N1CCCC(c2nccn2Cc2cccnc2)C1 (centres undefined),-7.66
23,Cc1nc(C2CCCN2C(=O)Cc2ccc3c(c2)OCO3)nc(O)c1C (centres undefined),22.39
24,CC(=O)c1cc(C(=O)NC2(c3ccc(Br)cc3)CC2)n(C)c1,63.4
25,COc1cc(N2C[C@@H](C)[C@](O)(C3CC3)C2)nc(N)n1,56.12
26,CN(CC(=O)Nc1ccccc1)C(=O)CN(C)c1ccc(Cl)cn1,-35.22
